Assay outcomes deposited in PubChem by Broad Institute.
Tcruzi prolif: blocks T. cruzi growth in NIH3T3 culture | inhibition, % at 8.34 µM | actives 5.9% (n = 77,000) | T. cruzi beta-gal in NIH3T3, GalScreen luminescence, 90 h;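 active means mean inhibition above about 93%, with at least 55% of replicates each passing it, limit read from the data, passing the limit was not always enough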
Pf Dd2 inh: P. falciparum Dd2 growth inhibition. SYBR Green, 72 h; hits give low values. AID 1159554. activity change, % at 10 µM. actives 2.3% (n = 94,000); in the data active means activity change below about -80%
C diff HTS: C. difficile growth inhibition. actives 0.25% (n = 86,000). growth activity, negative = inhibition, % at 16 µg/mL (by protocol). Clostridium difficile clinical isolate growth, OD600, 24 h; hits give low values;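 active means mean growth activity at or below -80% and every replicate also at or below -80%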
Large screens that a line does not name were inactive. The list is not random: actives were taken first. Their share in the collection is about 6.7%.

COc1cccc(S(=O)(=O)N(C)C[C@H]2OCc3ccccc3-c3ccccc3C(=O)N([C@@H](C)CO)C[C@@H]2C)c1	none
Cc1cccc(S(=O)(=O)N[C@@H]2CC[C@H](CCn3cc(-c4ccccn4)nn3)O[C@@H]2CO)c1	none
C/C=C/c1ccc([C@@H]2[C@@H](CO)N(C(C)=O)[C@H]2CNC(=O)CC2CC2)cc1	none
O=C(NC1Cc2ccccc2C1)[C@@H]1[C@@H](CO)[C@@H]2Cn3c(ccc(C4=CCCCC4)c3=O)[C@@H]2N1CC1CC1	none (no result: Tcruzi prolif)
C/C=C/c1ccc([C@H]2[C@@H](CO)N(CC3CCCCC3)[C@@H]2CNC(C)C)cc1	Pf Dd2 inh -94 (no result: Tcruzi prolif)
COc1ccc2c3c([nH]c2c1)[C@H](CO)N(C)CC31CN(C(=O)c2ccccn2)C1	none (no result: Tcruzi prolif)
Cc1noc(C)c1S(=O)(=O)N(C)C[C@@H]1Oc2ccc(N(C)C)cc2CC(=O)N([C@@H](C)CO)C[C@H]1C	none
Cc1ccc(S(=O)(=O)Nc2ccc3c(c2)C(=O)N([C@@H](C)CO)C[C@H](C)[C@@H](CN(C)C(=O)Nc2cccc4ccccc24)OCCCC[C@H](C)O3)cc1	Pf Dd2 inh -83
CCc1cnc(N2[C@@H](C#N)[C@@H](c3ccccc3)[C@@H]2CO)s1	none
C[C@@H]1CCCCO[C@H](CN(C)C(=O)Nc2ccc(F)cc2)[C@H](C)CN([C@@H](C)CO)C(=O)c2cc(NS(=O)(=O)c3ccccc3)ccc2O1	Pf Dd2 inh -91
C[C@@H]1CCCCO[C@@H](CN(C)C(=O)Nc2ccc3c(c2)OCO3)[C@@H](C)CN([C@@H](C)CO)C(=O)c2cc(NC(=O)Nc3cccc4ccccc34)ccc2O1	Pf Dd2 inh -91 (no result: Tcruzi prolif)
COc1ccc(NC(=O)Nc2ccc3c(c2)CC(=O)N([C@@H](C)CO)C[C@@H](C)[C@@H](CN(C)CC2CC2)O3)cc1	Pf Dd2 inh -83
C[C@@H]1CN([C@@H](C)CO)C(=O)CCCn2cc(nn2)CO[C@H]1CN(C)Cc1ccc2cccnc2c1	none
Cc1ccc(S(=O)(=O)Nc2ccc3c(c2)C(=O)N([C@@H](C)CO)C[C@@H](C)[C@@H](CN(C)C(=O)Nc2cccc4ccccc24)OCCCC[C@H](C)O3)cc1	Pf Dd2 inh -84
C[C@H]1CCCCO[C@@H](CN(C)C)[C@@H](C)CN([C@@H](C)CO)C(=O)c2cc(NS(=O)(=O)c3cccs3)ccc2O1	none
COc1ccc(S(=O)(=O)N[C@H]2C=C[C@@H](CC(=O)N3CCN(c4ccccc4)CC3)O[C@H]2CO)cc1	none
C[C@@H](NC(=O)C[C@H]1CC[C@H]2[C@@H](COc3ccc(NS(=O)(=O)c4ccc(Cl)cc4)cc3C(=O)N2C)O1)c1ccccc1	none
COc1ccc(NC(=O)N2CCCCN3[C@H](CO)[C@@H](c4ccc(-c5ccccc5F)cc4)[C@H]3C2)cc1	none
CCCNC(=O)N1CC2(CCN(C(=O)CN(C)C)CC2)c2c(n(C)c3cc(OC)ccc23)[C@H]1CO	Pf Dd2 inh -88 (no result: Tcruzi prolif)
C[C@H]1CN([C@@H](C)CO)C(=O)c2cccc(NC(=O)Nc3ccc4c(c3)OCO4)c2O[C@@H]1CN(C)Cc1ccc(C(=O)Nc2ccccc2N)cc1	Pf Dd2 inh -85 (no result: Tcruzi prolif)
C[C@H]1CN([C@@H](C)CO)C(=O)c2cccc(NC(=O)c3ccc(-c4nccs4)cc3)c2O[C@@H]1CN(C)S(=O)(=O)c1ccc(Cl)cc1	none
Cc1ccccc1-c1ccc2c(c1)O[C@H](CN(C)Cc1ccc(C(=O)O)cc1)[C@@H](C)CN([C@@H](C)CO)S2(=O)=O	none (no result: Tcruzi prolif)
CN1c2ccc(C#Cc3cccnc3)cc2[C@@H]2[C@@H](CCN2C(=O)C2CCCC2)[C@@H]1CO	none (no result: Tcruzi prolif)
C[C@H]1CN([C@@H](C)CO)S(=O)(=O)c2ccc(-c3ccccc3)cc2O[C@H]1CN(C)C(=O)Nc1ccccc1F	Pf Dd2 inh -81 (no result: C diff HTS)
N#C[C@@H]1[C@H](c2ccc(C3=CCCCC3)cc2)[C@@H](CO)N1C(=O)NC1CCCCC1	none
C[C@@H]1CCCCO[C@H](CN(C)C(=O)Nc2cccc3ccccc23)[C@H](C)CN([C@@H](C)CO)C(=O)c2cc(NC(=O)Nc3ccc4c(c3)OCO4)ccc2O1	Pf Dd2 inh -83
Cc1ccc(S(=O)(=O)Nc2ccc3c(c2)C(=O)N([C@H](C)CO)C[C@@H](C)[C@H](CN(C)S(C)(=O)=O)OCCCC[C@@H](C)O3)cc1	none
CO[C@H]1CC[C@H]2CCOc3c(C#N)cccc3C(=O)N(C)C[C@H](C)C(=O)N(C)C[C@@H]1O2	none (no result: C diff HTS)
CNC[C@H]1Oc2cc(C#Cc3ccccc3)ccc2S(=O)(=O)N([C@H](C)CO)C[C@@H]1C	none (no result: Tcruzi prolif)
O=C(N[C@@H]1CC[C@@H](CC(=O)N2CCCCC2)O[C@@H]1CO)c1ccccn1	none
C[C@@H]1CN([C@@H](C)CO)C(=O)c2cc(NS(=O)(=O)c3ccc(F)cc3)ccc2O[C@@H](C)CCCCO[C@@H]1CN(C)C(=O)Nc1ccc(C(F)(F)F)cc1	Pf Dd2 inh -88 (no result: Tcruzi prolif)
COc1ccc(NC(=O)N(C)C[C@H]2OCCCC[C@H](C)Oc3ccc(NC(=O)Nc4ccc(F)cc4)cc3C(=O)N([C@@H](C)CO)C[C@H]2C)cc1	none
CCCN(C)C[C@H]1OCCCC[C@H](C)Oc2ccc(NS(=O)(=O)c3cccs3)cc2C(=O)N([C@@H](C)CO)C[C@H]1C	none (no result: Tcruzi prolif)
COc1ccc2c3c(n(C)c2c1)[C@@H](CO)N(C(=O)C1CCCC1)CC31CCN(C(=O)Nc2cccc(F)c2)CC1	Pf Dd2 inh -91 (no result: Tcruzi prolif)
CCCNC(=O)C[C@@H]1CC[C@@H]2[C@@H](COc3ccc(NC(=O)NCC)cc3C(=O)N2C)O1	none
Cc1ccc(S(=O)(=O)Nc2ccc3c(c2)C(=O)N([C@H](C)CO)C[C@@H](C)[C@@H](CN(C)Cc2ccccc2)OCCCC[C@@H](C)O3)cc1	Pf Dd2 inh -83
C[C@H]1CCCCO[C@@H](CN(C)Cc2ccc(Cl)c(Cl)c2)[C@@H](C)CN([C@@H](C)CO)C(=O)c2cc(NC(=O)Nc3ccc(C(F)(F)F)cc3)ccc2O1	none
CO[C@@H]1CN(C)C(=O)c2ccc(NC(=O)c3ccccc3F)cc2OC[C@H](C)N(C)C[C@H]1C	none
C[C@H]1CN([C@@H](C)CO)C(=O)Cc2cc(NS(=O)(=O)c3ccc(Cl)cc3)ccc2O[C@@H]1CN(C)Cc1ccc(C(=O)Nc2ccccc2N)cc1	Pf Dd2 inh -85.2 (no result: Tcruzi prolif)
CCC(=O)NC[C@H]1[C@H](c2ccc(-c3cccc(F)c3)cc2)[C@@H](CO)N1C(=O)CC	none
CO[C@@H]1CN(C)C(=O)c2ccc(NC(=O)Nc3ccc4c(c3)OCO4)cc2OC[C@@H](C)N(C)C[C@H]1C	none
C[C@@H]1CN([C@@H](C)CO)S(=O)(=O)c2ccc(C3=CCCC3)cc2O[C@@H]1CN(C)C(=O)c1ccc(F)cc1	none (no result: Tcruzi prolif)
COc1ccc(S(=O)(=O)Nc2ccc3c(c2)CC(=O)N([C@@H](C)CO)C[C@H](C)[C@@H](CN(C)C(=O)NC2CCCCC2)O3)cc1	none
COc1ccc(S(=O)(=O)N(C)C[C@H]2Oc3ccc(NS(=O)(=O)c4ccc(C)cc4)cc3C(=O)N([C@H](C)CO)C[C@@H]2C)cc1	none (no result: Tcruzi prolif)
C[C@H]1CCCCO[C@@H](CN(C)CC2CCCCC2)[C@@H](C)CN([C@@H](C)CO)C(=O)c2cc(NC(=O)Nc3cccc4ccccc34)ccc2O1	Pf Dd2 inh -83
CCCC(=O)N1CC2(CCN(CC3CCCC3)CC2)c2c([nH]c3cc(OC)ccc23)[C@@H]1CO	none (no result: Tcruzi prolif)
COc1ccc(S(=O)(=O)N(C)C[C@@H]2Oc3c(NC(=O)Nc4c(C)noc4C)cccc3C(=O)N([C@H](C)CO)C[C@@H]2C)cc1	none
CO[C@@H]1CN(C)C(=O)c2cc(NC(=O)c3ccc4c(c3)OCO4)ccc2OC[C@@H](C)NC[C@@H]1C	none
C[C@@H]1CCCCO[C@@H](CN(C)Cc2ccc(Cl)c(Cl)c2)[C@H](C)CN([C@@H](C)CO)C(=O)c2cc(NC(=O)Nc3ccc(C(F)(F)F)cc3)ccc2O1	Pf Dd2 inh -85
Cc1noc(C)c1NC(=O)N(C)C[C@H]1Oc2ccc(NC(=O)C3CC3)cc2CC(=O)N([C@@H](C)CO)C[C@H]1C	Pf Dd2 inh -83
